Source: PubChem
BRCA1 expr act – qHTS Assay to Identify Small Molecule Activators of BRCA1 Expression | MCF7-BRCA1-FFLuc reporter, luminescence, 48 h; response scale: scaled: vehicle 0%, 10 µM genistein 100% | Potency, µM (titrated, usually from 46.1 µM), hits mostly activators | AID 624202, 2012 | 1.1% of 380,000 active; also: nearly all actives have a fitted effect of over 80% in size
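Luminescence from a BRCA1-driven firefly luciferase in MCF7 cells was read after 48 h compound exposure at 37 C. Data normalized against DMSO and a 10microM genistein activation control, then curve-fitted across the titration.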
HEK293 tox – qHTS of GLP-1 Receptor Inverse Agonists: Cytotox Screen | HEK293 cAMP-luciferase reporter cells, luminescence, 24 h | Potency, µM (doses to about 38.3 µM), actives largely listed as inhibitors | 0.13% of 410,000 active | AID 624418, 2012;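 also: loss of luciferase light is scored as toxicity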
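Seeding density was 200 cells/uL; after overnight-length (12 h) culture, 23 nL compounds went on for 24 h at 37 °C. Readout used a luciferase detection reagent, luminescence taken after 12 min at room temperature.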
GLP1R inv ag – qHTS of GLP-1 Receptor Inverse Agonists (Inhibition Mode). 1.6% of 410,000 active. Potency, µM (doses to about 38.3 µM), hits mostly inhibitors. Glucagon-like peptide 1 receptor (Homo sapiens), P43220. AID 624417, 2012. HEK293 GLP-1R CRE-luciferase, luminescence, 24 h; GLP-1R form is constitutively active; also: nearly all actives have a fitted effect of over 55% in size
Target sequence (P43220 whole entry, looked up): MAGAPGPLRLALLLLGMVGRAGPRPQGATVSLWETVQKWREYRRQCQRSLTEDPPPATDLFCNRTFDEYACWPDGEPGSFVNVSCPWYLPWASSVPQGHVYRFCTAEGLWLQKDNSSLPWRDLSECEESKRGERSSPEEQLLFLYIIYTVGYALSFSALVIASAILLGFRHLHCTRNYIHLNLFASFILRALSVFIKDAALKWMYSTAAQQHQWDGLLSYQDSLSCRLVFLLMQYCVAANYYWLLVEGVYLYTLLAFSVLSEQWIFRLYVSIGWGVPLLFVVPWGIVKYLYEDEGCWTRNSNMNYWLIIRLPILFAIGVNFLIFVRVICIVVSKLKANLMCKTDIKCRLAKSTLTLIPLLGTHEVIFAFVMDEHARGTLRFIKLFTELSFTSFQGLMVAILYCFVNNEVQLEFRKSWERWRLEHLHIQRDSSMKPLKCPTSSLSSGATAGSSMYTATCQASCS
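Assay principle: reduced luminescence from a cAMP-responsive reporter in HEK293 cells co-expressing a constitutively active GLP-1R. Conditions: 24 hr compound incubation, 37 deg C, 5% CO2.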
Integrin act MD – qHTS for Activators of Integrin-Mediated Alleviation for Muscular Dystrophy; alpha7betagal myoblasts, beta-gal FDG fluorescence, 48 h; Potency, µM (highest dose often 38.3 µM), most hits filed as activators; 0.064% of 350,000 active; also: nearly all actives have a fitted effect of over 60% in size
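Alpha7betagal+/- myoblasts (passage 13) were plated 16-24 hr, then exposed to compounds (1:260 dilution of DMSO stock) for 48 hours at 37C. After MPER lysis, β-galactosidase reporter activity was read as FDG fluorescence (ex 480/em 540) after 30 minutes.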
GLP-1R agonist – qHTS of GLP-1 Receptor Agonists. Potency, µM (highest dose often 45.6 µM), actives largely listed as activators. 0.007% of 380,000 active. Glucagon-like peptide 1 receptor (Homo sapiens), P43220. HEK293 GLP-1R CRE-luciferase, luminescence, 4-6 h; cells express a hypersensitive GLP-1R form
Hits are given with their value; i = inactive; ? = inconclusive; nt = not tested or not shown; [ ] = remark or other dose. Hits are enriched below; roughly 2.7% of the tested compounds scored in any of these assays. Calls follow the shape of the dose curve; as a rule, active = well fitted curve in the direction sought with a large enough effect; inconclusive = small, poorly fitted or top-dose-only effect, or another doubt; inactive = no such curve, though single readings can be large; an effect the other way counts as inactive or inconclusive.

SMILES	BRCA1 expr act	HEK293 tox	GLP1R inv ag	Integrin act MD	GLP-1R agonist
CC12CCC(O)CC1CCC1C2CCC2(C)C(C3=CC(=O)OC3)CCC12O (centres undefined)	i	?	1.12µM	i	i
O=C(NCCCN1CC1)Nc1cccc2ccccc12	i	i	i	i	i
COc1cccc(OP(=O)(Nc2ccccc2)Oc2cccc(OC)c2)c1	i	?	10µM	i	i
COc1ccc(C(=O)CN2CCCCC2)cc1	i	i	i	12.6µM	i
O=C(NCc1cccnc1)/C(=C\c1ccc(-c2ccc(Br)cc2)o1)S(=O)(=O)c1ccccc1	i	?	1.78µM	i	i
CCOC(=O)C1(CCOc2ccccc2)CCN(Cc2ccccc2OC)CC1	i	i	8.91µM	i	i
COc1cc(CC(C)N)cc2c1OCO2 (centres undefined)	nt	nt	nt	nt	i
CCCOc1ccc(C(=O)Nc2ccc(-c3cc4ccccc4oc3=O)c(C)c2)cc1	nt	i	?	nt	nt
O=C(NCCN1CCC2(CC1)C(=O)NCN2c1cccc(F)c1)c1ccc2ccccc2c1	i	i	7.94µM	nt	i
Cc1cccc(N=c2oc3cc(O)ccc3cc2C(N)=O)c1	11.2µM	i	?	i	i
Cc1nc2c(=O)n(C)c(=O)nc-2n(C)n1	i	2µM	i	i	i
CC(=O)OC1CC(OC2C(O)CC(OC3C(O)CC(O[C@H]4CC[C@]5(C)C6CC[C@]7(C)[C@@H](C8=CC(=O)OC8)[C@@H](O)C[C@]7(O)[C@@H]6CC[C@@H]5C4)OC3C)OC2C)OC(C)C1OC1OC(CO)C(O)C(O)C1O (some centres undefined)	nt	nt	nt	nt	i
CC1CCC(NC(=O)CN2CCN(S(=O)(=O)c3ccc(Br)s3)CC2)CC1 (centres undefined)	i	?	10µM	i	i
COc1ccc(S(=O)(=O)NCCc2sc3nc(-c4ccc(C)cc4)nn3c2C)cc1F	nt	i	?	nt	nt
CN(C)C(Cc1ccccc1)C(=O)c1c[nH]c2ccccc12 (centres undefined)	i	i	12.6µM	?	i
CC(OC(=O)COc1ccc(Nc2ccccc2)cc1)C(=O)N(C)c1ccccc1 (centres undefined)	i	i	?	i	i
CCN(Cc1nc2cc(Cl)ccc2c(=O)[nH]1)C(=O)c1cccc(OCc2c(C)noc2C)c1	i	?	i	i	i
CCOC(=O)C1(c2ccccc2)CCN(CC(=O)Nc2ccc(C)cc2)CC1	i	i	8.91µM	i	i
CN(CC(=O)Nc1cccc(S(=O)(=O)N2CCOCC2)c1)CC(=O)Nc1ccc(Cl)c(C(F)(F)F)c1	i	?	?	i	i
N#CC1=C(N)NC(SCC(=O)Nc2ccc(Br)cc2)=C(C#N)C12CCCCC2	i	?	7.94µM	i	i
CCC(C)Nc1ccc(NC(C)CC)cc1 (centres undefined)	i	?	?	nt	i
CN(Cc1ccccc1)C(=O)c1ccc(NC(=O)C2CCN(C(=O)OC(C)(C)C)CC2)cc1	i	i	5.01µM	i	i
ClCCN(CCCl)c1ccc(/C=C/c2sc3ccccc3[n+]2CCCCI)cc1	i	nt	nt	nt	nt
CCCN1CCc2c(sc(NC(=O)Cc3ccc(F)cc3)c2C(N)=O)C1	i	i	i	i	i
CCCSc1cc(OC)c(CCN)cc1OC	nt	nt	nt	nt	i
SMILES	BRCA1 expr act	HEK293 tox	GLP1R inv ag	Integrin act MD	GLP-1R agonist
O=C(CSc1nnc(NC(=O)c2ccccc2F)s1)NCc1ccc(F)cc1	5.01µM	i	i	i	i
CC1OC(O[C@H]2C[C@@H](O)[C@]3(CO)[C@H]4[C@H](O)C[C@]5(C)[C@@H](C6=CC(=O)OC6)CC[C@]5(O)[C@@H]4CC[C@]3(O)C2)C(O)C(O)C1O (some centres undefined)	i	nt	nt	nt	nt
O=C(CN1CCCC1)Nc1ccc(NC(=O)Nc2ccccc2)cc1	2.82µM	i	?	i	i
CC(C)c1cccc(C(C)C)c1OC(=O)NC(=O)c1c(F)cccc1F	i	i	8.91µM	i	i
C[C@]12CCC3C(CCC4=CC(=O)CC[C@@H]43)C1CCC2O (some centres undefined)	nt	nt	nt	nt	i
O=C(NCc1ccc(Cl)cc1)C1CCCN(C(=O)c2cnn(-c3ccc(F)cc3)c2-n2cccc2)C1 (centres undefined)	nt	i	?	nt	nt
CC[C@@H](C(=O)[C@@H](C)[C@@H](O)[C@H](C)[C@@H]1O[C@@H]([C@@H](CC)C(=O)O)CC[C@@H]1C)[C@H]1O[C@]2(C=C[C@@H](O)[C@]3(CC[C@@](C)([C@H]4CC[C@](O)(CC)[C@H](C)O4)O3)O2)[C@H](C)C[C@@H]1C	i	3.98µM	?	nt	i
C[C@]12CC[C@H](O)C[C@H]1CC[C@@H]1[C@@H]2CC[C@]2(C)[C@@H](C3=CC(=O)OC3)CC[C@]12O	i	?	0.501µM	nt	i
CC12CCC(O)CC1CCC1C2CCC2(C)C(C3=CC(=O)OC3)C(O)CC12O (centres undefined)	i	i	?	i	i
Cc1[nH]c2ccccc2c1CCNCc1cccnc1	i	i	i	i	i
CC(=O)Nc1cc(-c2cccc(C(=O)NCCN(C)C)c2)cn2c(-c3cccc(C(F)(F)F)c3)cnc12	i	?	?	nt	i
CC1CCCN(CCCNC(=O)c2ccc3c(c2)N(Cc2ccccc2F)C(=O)c2ccccc2S3(=O)=O)C1 (centres undefined)	i	?	?	i	i
CCOC(=O)c1ccc(N2Cc3ccccc3C2=NC(=O)c2cccc([N+](=O)[O-])c2)cc1	5.01µM	i	i	i	i
Cc1cccc(N(CC(=O)NCCSc2ccc(Cl)cc2)S(=O)(=O)c2ccccc2)c1C	nt	i	10µM	nt	nt
O=S(=O)(c1ccc(Cl)c(NC(=S)N/N=C/c2ccc(O)cc2)c1)N1CCOCC1	i	10µM	?	i	i
C[C@H]1CNC(=O)c2c(C(=O)Nc3ccc(CNC(=O)OC(C)(C)C)cc3)ncn21	i	i	i	8.91µM	i
Cc1ccccc1C(=O)Oc1cccc(Nc2ncnc3ccccc23)c1	i	i	11.2µM	i	i
CCOP(=O)(OCC)C(NC(=O)Nc1ccc(Cl)c(Cl)c1)c1ccccc1 (centres undefined)	i	i	8.91µM	i	i
Nc1ccc2c(c1)oc1ccccc12	7.08µM	i	i	i	i
Cn1c(O)c(/C=N/Nc2ccccc2)c(=O)n(C)c1=O	i	?	10µM	i	i
CCN1CCN(c2ccc(NC(=O)c3ccc4c(c3)[nH]c(=O)n4Cc3ccc(OC)cc3)cc2)CC1	i	?	?	i	i
O=C(CN1CCCC1=O)Nc1ccccc1	i	i	i	i	i
CCN1CCN(Cc2ccc(NC(=O)c3ccc(C)c(NC(=O)C(=O)c4c[nH]c5ccccc45)c3)cc2C(F)(F)F)CC1	i	?	5.62µM	i	i
